Experimental data as given in PubChem BioAssay (EPA / NIEHS).
Records with an inconclusive call do not appear. Activity calls are given as the source filed them. The calls were made as follows: active = hit-call score of the fitted dose curve at least 0.9, where 1 is the maximum; inconclusive = response in the unintended direction; inactive = score below 0.9.

Each compound was assayed against human Vitamin D Receptor (VDR), VDR (gene 7421) (UniProt P11473) (assay: ATG_VDR_TRANS: Attagene TRANS-FACTORIAL HepG2 Assay for human Vitamin D Receptor (VDR) (AID 2283022)).
How it was run: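 Fluorescence of labelled reporter cDNA fragments, resolved by capillary electrophoresis, gives mRNA induction after 24 h treatment of HepG2 cells carrying transfected Gal4-fusion reporter units. Activity is fitted in the positive direction with DMSO as baseline.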

Chain of human Vitamin D Receptor (VDR), VDR (gene 7421) (P11473 whole entry, looked up, the tested form may be a part): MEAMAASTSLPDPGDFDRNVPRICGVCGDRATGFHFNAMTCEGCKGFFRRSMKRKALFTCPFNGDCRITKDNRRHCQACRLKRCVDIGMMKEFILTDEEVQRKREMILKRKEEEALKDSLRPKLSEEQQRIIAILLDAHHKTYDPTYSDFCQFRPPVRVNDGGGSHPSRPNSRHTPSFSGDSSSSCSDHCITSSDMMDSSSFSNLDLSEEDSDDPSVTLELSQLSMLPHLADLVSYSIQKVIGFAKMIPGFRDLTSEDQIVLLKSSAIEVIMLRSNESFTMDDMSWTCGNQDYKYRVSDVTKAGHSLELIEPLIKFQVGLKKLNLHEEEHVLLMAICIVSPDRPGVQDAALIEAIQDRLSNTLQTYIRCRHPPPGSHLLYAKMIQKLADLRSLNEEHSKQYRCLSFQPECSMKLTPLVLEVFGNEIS

outcome, inactive:
CCCCCCCCC
Cc1ccc(C(=O)c2cc(O)c(O)c([N+](=O)[O-])c2)cc1
O=C(O)COCCN1CCN(C(c2ccccc2)c2ccc(Cl)cc2)CC1 (stereo not given)
COc1cc2ncnc(Nc3cccc(Cl)c3)c2cc1OC
CC(C)(C#N)c1cc(Cn2cncn2)cc(C(C)(C)C#N)c1
c1ccc(CCCc2ccccn2)cc1
CC(C=O)Cc1ccc(C(C)C)cc1 (stereo not given)
COc1ccc(O)cc1
CCCCOCCOCCSC#N
ClCCCl
